Test results published in PMC4336329 (PLoS ONE, 2015).
Hit rate of the full screen: of about 310,000 compounds, about 14,000 (4.5%) showed an effect of 50% or more. The effect is printed as a negative number. Shown is part of a subset that was picked to be rich in strong results.

Molecular target: human ether-à-go-go-related gene (hERG) potassium channel (human, UniProt Q12809)
Assay: primary screen, population patch clamp on CHO cells stably expressing hERG; higher = less effect of the substance
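Note: peak tail current of the secondary pulse compared with the same well before compound.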

Sequence of human ether-à-go-go-related gene (hERG) potassium channel (Q12809 whole entry, looked up): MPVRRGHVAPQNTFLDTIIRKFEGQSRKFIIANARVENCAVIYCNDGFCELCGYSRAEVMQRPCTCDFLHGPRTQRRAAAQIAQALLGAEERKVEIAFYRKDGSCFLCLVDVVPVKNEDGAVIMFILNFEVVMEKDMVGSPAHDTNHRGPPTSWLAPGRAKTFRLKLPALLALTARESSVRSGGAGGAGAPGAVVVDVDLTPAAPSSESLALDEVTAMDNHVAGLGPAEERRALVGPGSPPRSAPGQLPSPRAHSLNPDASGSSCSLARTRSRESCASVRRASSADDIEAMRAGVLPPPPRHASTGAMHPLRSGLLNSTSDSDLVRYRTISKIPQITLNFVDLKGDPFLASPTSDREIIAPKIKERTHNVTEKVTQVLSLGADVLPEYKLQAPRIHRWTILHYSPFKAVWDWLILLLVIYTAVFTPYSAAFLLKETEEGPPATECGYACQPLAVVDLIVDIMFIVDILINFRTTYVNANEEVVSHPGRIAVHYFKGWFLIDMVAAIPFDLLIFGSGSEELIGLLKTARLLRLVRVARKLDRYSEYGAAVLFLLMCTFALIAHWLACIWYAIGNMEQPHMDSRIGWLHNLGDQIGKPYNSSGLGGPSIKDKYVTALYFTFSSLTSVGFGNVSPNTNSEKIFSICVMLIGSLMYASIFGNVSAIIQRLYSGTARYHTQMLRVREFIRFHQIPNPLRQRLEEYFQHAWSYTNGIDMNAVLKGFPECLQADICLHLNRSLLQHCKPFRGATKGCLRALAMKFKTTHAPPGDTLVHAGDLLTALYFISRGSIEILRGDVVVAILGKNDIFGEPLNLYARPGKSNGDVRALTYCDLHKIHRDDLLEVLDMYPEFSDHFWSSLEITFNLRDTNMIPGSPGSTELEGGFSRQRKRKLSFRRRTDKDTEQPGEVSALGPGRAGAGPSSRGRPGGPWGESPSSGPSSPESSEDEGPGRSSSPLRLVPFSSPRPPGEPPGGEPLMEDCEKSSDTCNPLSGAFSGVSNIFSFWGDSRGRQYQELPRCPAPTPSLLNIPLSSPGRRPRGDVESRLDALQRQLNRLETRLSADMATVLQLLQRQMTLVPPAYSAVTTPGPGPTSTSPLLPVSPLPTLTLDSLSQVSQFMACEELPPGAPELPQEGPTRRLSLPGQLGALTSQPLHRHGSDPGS

SMILES	hERG current change (%, negative = inhibition) at 10uM
CN(C)C1(CNC(=O)c2cccc(S(=O)(=O)Nc3ccc(Br)cc3)c2)CCCCC1	-66.7%
Cn1c(C(=O)N2CCN(c3ccc(Cl)cc3)CC2)cc2c(=O)[nH]c3ccccc3c21	-114%
CCOC(=O)c1c(C)noc1CP(=O)(c1ccccc1)c1ccccc1	-6.61%
CCCN1CCN(C(=O)C2CCCN(c3ncnc4c3nc3n4CCCCC3)C2)CC1 (stereo not drawn)	-1.04%
O=C(C1=C[C@@H](c2csc3ccccc23)C[C@@H](OCc2ccc(CO)cc2)O1)N1CCOCC1	-27.5%
O=C(Nc1ccccc1N1CCOCC1)c1cccnc1	15%
O=C(c1ccccc1-c1nc(-c2ccc(F)cc2)no1)N1CCCC1	-30.8%
O=C(CN(c1ccccc1)S(=O)(=O)c1ccccc1)N1CCN(Cc2ccc3c(c2)OCO3)CC1	-33.4%
Cl.NCCc1ccc(OCc2ccccc2)c(OCc2ccccc2)c1	-22.1%
CCN(CC)CCN(Cc1cc2cc3c(cc2[nH]c1=O)OCO3)C(=S)NCC(C)C	-55.1%
COc1ccc(/C=C(/NC(=O)c2ccccc2)C(=O)N2CCCCC2)cc1	-1.39%
Cc1ccc(Nc2cccccc2=O)cc1	-4.5%
Cc1cc[n+](CC(=O)c2cccc([N+](=O)[O-])c2)c2ccccc12.[Br-]	-58.8%
N#Cc1ccc(NC(=O)N2CCC(c3nc4c(nnn4Cc4cccc(Cl)c4)c(=O)[nH]3)CC2)cc1	3.5%
O=C(NC(=S)N1CCN(c2nc(-c3ccccc3)cs2)CC1)c1cncc(Br)c1	17%
Cn1c(NCc2ccco2)nc2c1c(=O)n(Cc1ccc(Cl)c(Cl)c1)c(=O)n2C	-15.6%
Cl.Nc1nc(-c2ccc3c(c2)OCCO3)cs1	19.4%
CCCc1c(C)c(C#N)c2nc3ccccc3n2c1NCCCN1CCOCC1	-44%
CC(Oc1cccc(Cl)c1)C(=O)Nc1cc(S(=O)(=O)N2CCOCC2)ccc1N1CCCC1 (stereo not drawn)	-24.8%
Cl.OC(CN1CCCCC1)Cn1c(C(F)(F)F)nc2ccccc21 (stereo not drawn)	4.06%
CCn1c(CNC(=O)c2cccc(C)c2)nnc1SCC(=O)Nc1nnc(C)s1	15.4%

SMILES	hERG current change (%, negative = inhibition) at 10uM
CSc1ccccc1OCc1cc(C(=O)NCc2csc(C(C)C)n2)no1	-9.57%
O=C(NCCCn1ccnc1)/C(=C\c1cccnc1)NC(=O)c1ccco1	-0.164%
CCOC(=O)c1[nH]c2ccccc2c1NC(=O)C1CCCC1	3.28%
COc1ccccc1NC(=O)COc1coc(CN2CCN(c3ccccc3)CC2)cc1=O	-60%
CC(C)Cn1c(C(C)C)nc([N+](=O)[O-])c1Sc1ccc(Cl)cn1	-6.57%
COc1cc(/C=N\NC(=O)CNC(=O)C(c2ccccc2)c2ccccc2)ccc1O	-25.7%
O=C(CCN1CCN(c2ccccc2F)CC1)Nc1ccc2c(c1)OCO2	-27.6%
CN(C)c1cccc(C(=O)OC(C(=O)Nc2ccc(Cl)cc2C(F)(F)F)c2ccccc2)c1 (stereo not drawn)	-3.78%
CC(C)C1CCN(C(=O)C2CCC(=O)N(CCc3ccc(Cl)cc3)C2)CC1 (stereo not drawn)	-52.6%
CCn1c(=O)c(C(=O)NCCNCCO)c(O)c2ccccc21.Cl	5.89%
CC(C)NC(=O)C1CCN(C2CCN(C(=O)c3cc4c(s3)CCCCC4)CC2)CC1	-51.8%
CCN1CCN(c2cc(C)c3cc(NC(=S)N4CCCC4)ccc3n2)CC1	-15.9%
N#CCCn1cc(C(=O)Nc2ccc([N+](=O)[O-])cc2)c(-c2cccs2)n1	-59.7%
Cc1ccc(C(=O)Nc2ccc(N3CCOCC3)cc2)cc1S(=O)(=O)N1CCCCC1	-10.1%
Cn1c(=O)c2c(ncn2CC(O)CNc2ccc(F)cc2)n(C)c1=O (stereo not drawn)	1.35%
O=C(CCN1C(=O)c2ccccc2C1=O)N1CCCCCC1	0.431%
CC(C)C[C@@H](CC#N)N1CCN(CCc2ccccc2)CCC1=O	2.01%
COc1ccc(OCC2NCCc3cc(OC)c(OC)cc32)cc1 (stereo not drawn)	-8.93%
CNCc1ccccc1Sc1cccc(O)c1.O=C(O)/C=C\C(=O)O	7.03%
CCOc1ccc(N2CC(C(=O)NCCc3ccccc3)CC2=O)cc1 (stereo not drawn)	-29.6%
Cc1ccc(C(=O)Nc2ccc(S(=O)(=O)N3CCOCC3)cc2)cc1Br	3.46%

SMILES	hERG current change (%, negative = inhibition) at 10uM
Cc1ccc(-n2nnc3c(=O)n(CC(=O)NCc4ccccc4)cnc32)cc1	-15.5%
CN1CCN(CC(=O)Nc2cc(S(=O)(=O)N3CCOCC3)ccc2Cl)CC1	4.13%
CCC1=C(C)CN(C(=O)NCCc2ccc(S(=O)(=O)NC(=O)NC3CCC(C)CC3)cc2)C1=O (stereo not drawn)	-13.5%
CCOC(=O)Cc1cc(=O)n(-c2nc3ccccc3s2)[nH]1	5.12%
O=C(NCc1ccc(OC(F)(F)F)cc1)c1cc(-c2ccccc2)nn1CC1CC(c2cccnc2)=NO1 (stereo not drawn)	-57.4%
CCN(CC(=O)NCc1cccs1)S(=O)(=O)c1ccc([N+](=O)[O-])cc1	-68.2%
COc1ccc(N2CCN(C(=O)c3ccc(CS(=O)Cc4ccc(C)cc4)o3)CC2)cc1 (stereo not drawn)	-18.3%
COc1ccc(-c2nc3ccc(N4CCN(C)CC4)cc3c(=O)[nH]2)cc1	8.45%
Cc1nc2ncccn2c1-c1csc(Nc2ccccc2)n1	-54.7%
O=C(c1cc(=O)[nH]c2ccccc12)N1CCN(c2ccccc2)CC1	2.12%
NS(=O)(=O)c1ccc(Nc2ccc3nonc3c2[N+](=O)[O-])cc1	9.07%
CSc1ccc(C(=O)C2CCCN(Cc3cccc4nccnc34)C2)cc1 (stereo not drawn)	-82.8%
C/C(=N\NC(=O)Cn1nc(C)c([N+](=O)[O-])c1C)c1ccco1	26%
CC(C)Oc1ccc(C(CC(=O)O)c2ccc(F)cc2)cc1 (stereo not drawn)	6.58%
Cc1ccc(-c2n[nH]c(=O)c3ccccc23)cc1N	5.75%
O=C1c2cccc(Cl)c2C(=O)c2c1cccc2N1CCCC1	-9.16%
COc1ccc(S(=O)(=O)Nc2c(NC3CCCCC3)c3ccccc3oc2=O)cc1	-45.2%
COc1ccc(COC(=O)Nc2cn(C)nc2C(F)(F)F)cc1	-7.76%
Cc1cc(Cl)cc(Br)c1OCCNCC(C)O (stereo not drawn)	-18.7%
Cc1oc(-c2cccc(F)c2)nc1CN1CCCN(C(=O)c2ccco2)CC1	-74.7%
COC(=O)CN(C(=S)Nc1ccccc1)C1CC(=O)N(c2ccc(OC)cc2)C1=O (stereo not drawn)	-6.5%

SMILES	hERG current change (%, negative = inhibition) at 10uM
O=C(Nc1cccc2ccccc12)c1cnsn1	5.58%
O=C(O)C1CC(=O)N(c2ccc(Br)cc2)C1 (stereo not drawn)	4.94%
CC(=O)Nc1ccc(C(=O)N/N=C/c2ccccc2OCc2ccccc2)cc1	29.2%
O=C1C2(CCC13COC(c1ccc(O)cc1)OC3)COC(c1ccc(O)cc1)OC2 (stereo not drawn)	-2.43%
COc1cc2c(cc1OC)C1=C(C#N)CC/C(=N\S(=O)(=O)c3ccccc3)N1CC2	-33.1%
O=C(NC(=O)c1csnn1)Nc1ccccc1Cl	9.03%
CCOCCNC(=O)c1ccc2c3c(cccc13)CC2	3.39%
O=[N+]([O-])c1cccc(S(=O)(=O)Nc2ccc(Cc3ccncc3)cc2)c1	-72.2%
CCN(CC)CCn1c2ccc(Cl)cc2c2nc(C)sc21.Cl	-68.2%
N#CC1=C(N)Nc2ncnn2C1c1ccccc1 (stereo not drawn)	10.6%
CCCCCC(=O)N1CC2(CC(c3cccc(NC(=O)CC(c4ccccc4)c4ccccc4)c3)=NO2)C[C@@H]1C(N)=O (stereo partly drawn)	11.4%
Cc1nnc(NC(=O)C2CCCN(S(=O)(=O)Cc3ccccc3)C2)s1 (stereo not drawn)	-2.64%
O=c1c2ccccc2nc2n1C(CSCc1ccccc1)CS2 (stereo not drawn)	-37.1%
COc1ccc(OC)c(CN2CCN(S(=O)(=O)c3ccc(NC(C)=O)cc3)CC2)c1.O=C(O)C(=O)O	-3.01%
O=C(NCCCN1CCCC1)Nc1ccc(F)cc1	4.71%
COc1ccc(CN(C)C(=S)Nc2ccc(Cl)cc2)cc1	-20.7%
O=C(c1ccoc1)N1CCC(CO)(CCc2ccccc2)CC1	-28.7%
O=C(COc1ccccc1)NC1CCN(Cc2ccccc2)CC1	-50.4%
Cc1c(NC(=O)C(C)Sc2ccccc2)c(=O)n(-c2ccccc2)n1C (stereo not drawn)	-1.92%
CCNC(=O)O/N=C(\C)c1sc(-c2ccc(Cl)cc2)nc1C	-23.9%
Cc1cc(C(=O)N2CCN(c3ccc(C(F)(F)F)cn3)CC2)c(C)o1	-21.4%
